PubChem BioAssay (NCI)
About 79,000 compounds went through this panel and 15% of them were active in at least one assay; those are over-represented in the sample as a whole. Activity calls are given as the source filed them. Cut-off read from the data, not from the text of the source: active = growth inhibition above about 70%; inactive = the rest.

How the values were obtained:
[1] = NCI Yeast Anticancer Drug Screen. Data for the rad52 strain (AID 147);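 note: 0% = growth of vehicle-treated control cultures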; conditions: S. cerevisiae rad52 mutant growth inhibition, stronger effect = higher value
Procedure, shortened: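 Here a repair-compromised yeast strain receives each compound; its growth is then quantified and normalised to vehicle-only controls.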

[2] = NCI Yeast Anticancer Drug Screen. Data for the wt1 strain (AID 149);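 note: 0% = growth of vehicle-treated wt1 cultures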; conditions: S. cerevisiae wt1 strain (SPY 50644) growth inhibition, stronger effect = higher value
Procedure, shortened: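 Measured: growth of wt1 yeast under compound versus vehicle treatment, reported as inhibition.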

[3] = NCI Yeast Anticancer Drug Screen. Data for the rad50EPP+ strain (AID 151);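 note: 0% = growth of vehicle-treated control cultures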; conditions: S. cerevisiae rad50 mutant strain, stronger effect = higher value
Procedure, shortened: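 Read-out is yeast growth inhibition relative to vehicle; cells used were the rad50EPP+ strain.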

[4] = NCI Yeast Anticancer Drug Screen. Data for the mgt1 strain (AID 153); conditions: S. cerevisiae mgt1 mutant growth inhibition, stronger effect = higher value
Procedure, shortened: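 Measured: inhibition of mgt1 yeast growth by compound, normalized to vehicle-treated cultures.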

[5] = NCI Yeast Anticancer Drug Screen. Data for the rad50 strain (AID 155);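 note: 0% = growth of vehicle-only cultures of the same strain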; conditions: S. cerevisiae rad50 strain growth inhibition, stronger effect = higher value
Procedure, shortened: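 Growth of the mutant yeast was measured after compound exposure and referenced to vehicle-treated cultures.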

[6] = NCI Yeast Anticancer Drug Screen. Data for the mec2-1 strain (AID 157); conditions: S. cerevisiae mec2-1 strain, stronger effect = higher value
Procedure, shortened: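 Using mec2-1 yeast: add compound, measure growth, express inhibition versus vehicle-treated cultures.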

[7] = NCI Yeast Anticancer Drug Screen. Data for the rad14 strain (AID 159);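 note: 0% = growth of vehicle-treated control cultures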; conditions: S. cerevisiae rad14 strain growth inhibition, stronger effect = higher value
Procedure, shortened: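 Here, inhibition of yeast growth was measured after compound exposure, using a strain with a genetic defect in DNA damage repair and vehicle-treated cultures as the reference.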

[8] = NCI Yeast Anticancer Drug Screen. Data for the sgs1 mgt1 strain (AID 161);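 note: 0% = growth of cultures given vehicle only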; conditions: S. cerevisiae sgs1 mgt1 strain, stronger effect = higher value
Procedure, shortened: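 Percent growth inhibition was derived by comparing compound-exposed mutant yeast with vehicle-exposed cultures. The strain carries alterations in DNA damage repair.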

[9] = NCI Yeast Anticancer Drug Screen. Data for the CLN2oe strain (AID 163);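 note: 0% = growth of vehicle-only control cultures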; conditions: S. cerevisiae CLN2oe strain, stronger effect = higher value
Procedure, shortened: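 Whole-cell yeast growth assay. A strain engineered for altered cell-cycle control received compound, and inhibition relative to vehicle-treated cultures was recorded.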

[10] = NCI Yeast Anticancer Drug Screen. Data for the cln2 rad14 strain (AID 165);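 note: 0% = growth equal to vehicle treated cultures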; conditions: S. cerevisiae cln2 rad14 strain, stronger effect = higher value
Procedure, shortened: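 Yeast strain cln2 rad14, bearing defects in cell cycle control and DNA repair, serves as the test system; values reflect growth inhibition compared with vehicle.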

[11] = NCI Yeast Anticancer Drug Screen. Data for the bub3 strain (AID 167); conditions: S. cerevisiae bub3 mutant strain, stronger effect = higher value
Procedure, shortened: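 Whole-cell yeast assay. The mutant strain was incubated with compounds, and growth inhibition was determined by comparison with vehicle-treated cells.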

[12] = NCI Yeast Anticancer Drug Screen. Data for the wt2 strain (AID 169);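 note: 0% = growth of vehicle-treated yeast cultures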; conditions: S. cerevisiae wt2 strain growth inhibition, stronger effect = higher value
Procedure, shortened: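 Treated yeast vs. vehicle-treated yeast: growth inhibition determined.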

[13] = NCI Yeast Anticancer Drug Screen. Data for the mlh1 strain (AID 171);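 note: 0% = growth of vehicle-treated control cultures of the same strain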; conditions: S. cerevisiae mlh1 strain growth inhibition, stronger effect = higher value
Procedure, shortened: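 A yeast strain with a defined genetic lesion serves as the test organism. Cultures receive compound or vehicle, and growth is measured.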

[14] = NCI Yeast Anticancer Drug Screen. Data for the sgs1 strain (AID 173);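 note: 0% = growth of vehicle-only control cultures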; conditions: S. cerevisiae sgs1 mutant, stronger effect = higher value
Procedure, shortened: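 A genetically defined yeast mutant is incubated with the test compound, and its growth is compared to that of the same strain given vehicle.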

[15] = NCI Yeast Anticancer Drug Screen. Data for the mlh1 rad18 strain (AID 175); conditions: S. cerevisiae mlh1 rad18 strain growth inhibition, stronger effect = higher value
Procedure, shortened: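 Steps: expose repair-defective yeast to compound; measure growth; express inhibition against vehicle-treated controls.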

[16] = NCI Yeast Anticancer Drug Screen. Data for the rad18 strain (AID 177); conditions: S. cerevisiae rad18 mutant growth inhibition, stronger effect = higher value
Procedure, shortened: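 Measured value is growth inhibition of a yeast strain bearing a DNA repair alteration, referenced to vehicle-treated cells.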

[17] = at 5.0 µM (retest, dose inferred, filed as 0.5)
[18] = at 50.0 µM (retest, dose inferred, filed as 5.0)

Measured: growth inhibition

CCCCN(CCC#N)c1ccc(/C=C/c2ccnc3ccccc23)cc1
inactive: [1]; at 1.2 µM -6% | [1]; at 3.7 µM -9% | [1]; at 11.0 µM -9% | [1]; at 33.0 µM 63% | [2]; at 1.2 µM -6% | [2]; at 3.7 µM -10% | [2]; at 11.0 µM -13% | [2]; at 33.0 µM 66% | [3]; at 1.2 µM -3% | [3]; at 3.7 µM 7% | [3]; at 11.0 µM 30% | [3]; at 33.0 µM 38% | [3]; at 100.0 µM 26% | [4]; at 1.2 µM -6% | [4]; at 3.7 µM -9% | [4]; at 11.0 µM 0% | [4]; at 33.0 µM 62% | [5]; at 1.2 µM -4% | [5]; at 3.7 µM -7% | [5]; [17] 36% | [5]; at 11.0 µM -6% | [5]; at 33.0 µM 46% | [5]; [18] 30% | [5]; at 50.0 µM -15.1% | [6]; at 1.2 µM -9% | [6]; at 3.7 µM -10% | [6]; [17] 4% | [6]; at 11.0 µM -9% | [6]; at 33.0 µM 45% | [6]; at 50.0 µM -6.1% | [7]; at 1.2 µM -8% | [7]; at 3.7 µM -10% | [7]; at 11.0 µM -5% | [7]; at 33.0 µM -1% | [7]; at 100.0 µM 56% | [8]; [17] -11% | [8]; at 50.0 µM 14.9% | [9]; at 1.2 µM -8% | [9]; at 3.7 µM -14% | [9]; at 11.0 µM -22% | [9]; at 33.0 µM -23% | [9]; at 100.0 µM 22% | [10]; [17] 2% | [10]; [18] 12% | [10]; at 50.0 µM -9.8% | [11]; at 1.2 µM -7% | [11]; at 3.7 µM -14% | [11]; [17] -7% | [11]; at 11.0 µM -13% | [11]; at 33.0 µM -3% | [11]; at 50.0 µM -8.45% | [11]; at 100.0 µM 53% | [12]; at 1.2 µM -9% | [12]; at 3.7 µM -12% | [12]; at 11.0 µM -1% | [12]; at 33.0 µM 69% | [13]; at 1.2 µM -3% | [13]; at 3.7 µM -6% | [13]; at 11.0 µM 10% | [13]; at 33.0 µM 55% | [14]; at 1.2 µM -4% | [14]; at 3.7 µM -5% | [14]; at 11.0 µM 17% | [15]; [17] 16% | [15]; at 50.0 µM 11.7% | [16]; at 1.2 µM -3% | [16]; at 3.7 µM -3% | [16]; at 11.0 µM 1% | [16]; at 33.0 µM 32%
active: [1]; at 100.0 µM 79% | [2]; at 100.0 µM 85% | [4]; at 100.0 µM 76% | [5]; at 100.0 µM 72% | [6]; [18] 80% | [6]; at 100.0 µM 80% | [8]; [18] 77% | [11]; [18] 73% | [12]; at 100.0 µM 83% | [13]; at 100.0 µM 76% | [14]; at 33.0 µM 73% | [14]; at 100.0 µM 84% | [15]; [18] 74% | [16]; at 100.0 µM 77%

C=C(C(=O)OC)N1C(=O)CC(C)C1=O (stereo unspecified)
inactive: [1]; at 1.2 µM 0% | [1]; at 3.7 µM 10% | [1]; at 11.0 µM 14% | [1]; at 33.0 µM 24% | [1]; at 100.0 µM 56% | [2]; at 1.2 µM 7% | [2]; at 3.7 µM 15% | [2]; at 11.0 µM 12% | [2]; at 33.0 µM 19% | [2]; at 100.0 µM 67% | [3]; at 1.2 µM -1% | [3]; at 3.7 µM 4% | [3]; at 11.0 µM 6% | [3]; at 33.0 µM 8% | [3]; at 100.0 µM -10% | [4]; at 1.2 µM 16% | [4]; at 3.7 µM 6% | [4]; at 11.0 µM 9% | [4]; at 33.0 µM 27% | [5]; at 1.2 µM 8% | [5]; at 3.7 µM 8% | [5]; [17] 14% | [5]; at 11.0 µM 13% | [5]; at 33.0 µM 14% | [5]; [18] 66% | [5]; at 100.0 µM 67% | [6]; at 1.2 µM 0% | [6]; at 3.7 µM 12% | [6]; [17] 27% | [6]; at 11.0 µM 23% | [6]; at 33.0 µM 48% | [7]; at 1.2 µM -11% | [7]; at 3.7 µM -2% | [7]; at 11.0 µM 8% | [7]; at 33.0 µM 11% | [7]; at 100.0 µM 68% | [8]; [17] 32% | [9]; at 1.2 µM -3% | [9]; at 3.7 µM 11% | [9]; at 11.0 µM 10% | [9]; at 33.0 µM 14% | [9]; at 100.0 µM 38% | [10]; [17] 6% | [10]; [18] 30% | [10]; at 50.0 µM 47.4% | [11]; at 1.2 µM 10% | [11]; at 3.7 µM 1% | [11]; [17] 21% | [11]; at 11.0 µM 9% | [11]; at 33.0 µM 25% | [12]; at 1.2 µM -41% | [12]; at 3.7 µM -26% | [12]; at 11.0 µM -17% | [12]; at 33.0 µM 50% | [13]; at 1.2 µM 2% | [13]; at 3.7 µM 4% | [13]; at 11.0 µM 6% | [13]; at 33.0 µM 42% | [14]; at 1.2 µM 0% | [14]; at 3.7 µM 12% | [14]; at 11.0 µM 21% | [14]; at 33.0 µM 40% | [14]; at 100.0 µM 67% | [15]; [17] 57% | [15]; at 50.0 µM 67.5% | [16]; at 1.2 µM -5% | [16]; at 3.7 µM 7% | [16]; at 11.0 µM 17% | [16]; at 33.0 µM 32%
active: [4]; at 100.0 µM 71% | [5]; at 50.0 µM 75.5% | [6]; [18] 85% | [6]; at 50.0 µM 80.2% | [6]; at 100.0 µM 81% | [8]; [18] 81% | [8]; at 50.0 µM 77.3% | [11]; [18] 88% | [11]; at 50.0 µM 85.5% | [11]; at 100.0 µM 80% | [12]; at 100.0 µM 87% | [13]; at 100.0 µM 80% | [15]; [18] 96% | [16]; at 100.0 µM 75%
